This passage reports growth results from PubChem BioAssay (NCI).

Assay in all cases: NCI-60 one-dose screen, 48 h (100 = growth as untreated, 0 = no growth, -100 = all killed)
The test system of experiment [1] is SK-MEL-2 melanoma. The note with it: 10 µM unless noted.
The subject of experiment [2] is EKVX NSCLC. The note with it: 10 µM unless noted.
Experiment [3] has as its system SN12C renal. The note with it: 10 µM unless noted.
The test system of experiment [4] is UO-31 renal. The note with it: 10 µM unless noted.
The subject of experiment [5] is TK-10 renal. The note with it: 10 µM unless noted.
In experiment [6] the test system is ACHN renal. The conditions noted are these: 10 µM unless noted.
Experiment [7] deals with CAKI-1 renal. The note with it: 10 µM unless noted.
In experiment [8] the test system is A498 renal. The conditions noted are these: 10 µM unless noted.
In experiment [9] the test system is CCRF-CEM leukemia. The note with it: 10 µM unless noted.
Experiment [10] has as its system MOLT-4 leukemia. The conditions noted are these: 10 µM unless noted.
For experiment [11], the system named is SR leukemia. The conditions noted are these: 10 µM unless noted.
The subject of experiment [12] is RPMI-8226 leukemia. The conditions noted are these: 10 µM unless noted.
The test system of experiment [13] is OVCAR-8 ovarian. The note with it: 10 µM unless noted.
The test system of experiment [14] is OVCAR-5 ovarian. The conditions noted are these: 10 µM unless noted.
The test system of experiment [15] is OVCAR-4 ovarian. The conditions noted are these: 10 µM.
Experiment [16] deals with IGROV1 ovarian. The conditions noted are these: 10 µM unless noted.
Experiment [17] relates to OVCAR-3 ovarian. The conditions noted are these: 10 µM unless noted.
In experiment [18] the test system is HS 578T breast. The conditions noted are these: 10 µM unless noted.
Experiment [19] concerns NCI/ADR-RES ovarian. The conditions noted are these: 10 µM unless noted.

This is part of a sample that, as a whole, favours compounds with a hit. Of some 83,000 tested, about 20% had one in any assay.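 48-hour exposure, single concentration, 96-well plates; percent growth endpoint where 0 means no net growth. Active: below 10.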 Unmarked numbers belong to inactive results. The source made the active and inactive calls.

On to `C#C[C@]1(O)CC[C@H]2[C@@H]3CC=C4c5nc(Nc6ccccn6)sc5CC[C@]4(C)[C@H]3CC[C@@]21C`, for which the growth is -29.6% (active) in experiment [1]; 2.77% (active) in experiment [2]; 32.1% in experiment [3]; -24.4% (active) in experiment [4]; 12.3% in experiment [5]; 21.6% in [6]. Further, the growth is -37.6% (active) in experiment [7]; -49% (active) in experiment [8]; 0.227% (active) in [9]; -11.8% (active) in [10]; 8.66% (active) in experiment [11]; -45.6% (active) in [12]. Also, the growth in experiment [13] was 27.6%; in [14], 30.1%; in [15], 16.1%; in experiment [16], 32.7%; in experiment [17], 20.8%; in experiment [18], -16.8% (active). Moreover, the growth in experiment [19] was 22.6%.
For the compound `c1cc2ccc3cc2cc1CNCCN1CCNCc2ccc4ccc(cc4c2)CNCCN(CCNC3)CCNCc2ccc3ccc(cc3c2)CNCC1`, the growth is -9.83% (active) in [1]; 48.7% in [2]; 1.52% (active) in experiment [3]; 82.4% in [4]; 75.2% in experiment [5]; 91.2% in experiment [6]. Further, the growth in experiment [7] was 93.8%; in [8], 100%; in [9], 51%; in [10], 8.03% (active); in experiment [11], 10.1%; in experiment [12], 7.69% (active). The growth in experiment [13] is 69.3%; in [14], 0.497% (active); in [15], -7.14% (active); in experiment [16], 21.9%; in experiment [17], -1.21% (active); in experiment [19] it was 99%.
Take `COc1ncc(-c2ccc3nccc(C#CCCCCC(=O)NO)c3c2)cc1NS(=O)(=O)c1ccc(F)cc1F`: the growth was -60.7% (active) in experiment [1]; 4.18% (active) in experiment [2]; 15% in experiment [3]; 8.08% (active) in experiment [4]; -25.1% (active) in experiment [5]; 10.7% in [6]. Besides, the growth was 6.12% (active) in experiment [7]; -76.1% (active) in [8]; -8.34% (active) in experiment [9]; -18% (active) in [10]; -24.5% (active) in experiment [11]; -25.1% (active) in experiment [12]. The growth in experiment [13] is -12.8% (active); in experiment [14], 4.43% (active); in experiment [15] it was 24.9%; in [16], -21.6% (active); in experiment [17] it was -31.6% (active); in [18], -23.8% (active). In addition, in experiment [19], the growth is 55.3%.
Consider `C#C[C@]1(O)CC[C@H]2[C@@H]3CC=C4c5nc(Nc6ncccn6)sc5CC[C@]4(C)[C@H]3CC[C@@]21C`, for which the growth is 18% in experiment [1]; 43.6% in [2]; 82.8% in [3]; 83.4% in [4]; 77.3% in experiment [5]; 60.7% in [6]. The growth in experiment [7] was 58.6%; in experiment [8], 34.4%; in experiment [9], 48.6%; in experiment [10], 2.75% (active); in experiment [11], 17.8%; in experiment [12], -12.3% (active). The growth in experiment [13] is 77%; in experiment [14], 86%; in [15] it was 67.9%; in experiment [16], 70.8%; in [17], 65.3%; in experiment [18], 1.8% (active). The growth in [19] is 75.4%.
Turning to `CCCSc1nc(N)nc2nc[nH]c12`, the growth is 106% in experiment [1]; 106% in [2]; 98.3% in experiment [3]; 93.5% in [4]; 154% in [5]; 96.4% in [6]. For the same compound, the growth in experiment [7] is 128%; in [8], 123%; in [9], 115%; in experiment [10], 121%; in [11], 107%; in experiment [12], 101%. For the same compound, the growth in [13] is 99.8%; in experiment [14], 108%; in experiment [15], 114%; in experiment [16] it was 80.8%; in [17], 103%; in experiment [18] it was 135%. For the same compound, the growth in experiment [19] is 108%.
As to `CCn1cc(-c2[nH]c(=S)ncc2-c2ccc(Cl)cc2)c(-c2ccc(Br)cc2)n1`, the growth in experiment [1] was 72%; in experiment [2], 85.7%; in experiment [3] it was 85.1%; in [4], 89.4%; in [5], 109%; in experiment [6] it was 91.1%. Besides, the growth was 98.5% in experiment [7]; 106% in experiment [8]; 97.8% in experiment [9]; 97.2% in experiment [10]; 93.1% in experiment [11]; 77.6% in [12]. Moreover, the growth is 86.9% in experiment [13]; 90.5% in [14]; 94.2% in experiment [15]; 81.5% in experiment [16]; 97.4% in [17]; 108% in experiment [18]. Also, the growth in experiment [19] was 82.5%.
Take `C[n+]1c2ccccc2nc2c(N)cc(N)cc21`: the growth in experiment [1] was 121%; in [2], 65.9%; in experiment [3], 5.51% (active); in experiment [4], 78.3%; in experiment [5] it was 126%; in experiment [6] it was 96.7%. For the same compound, the growth in [7] is 111%; in experiment [8], 121%; in [9], 58.8%; in [10], 34.8%; in experiment [11] it was 38.3%; in experiment [12] it was 80.2%. Also, the growth in experiment [13] was 41.6%; in experiment [14], 101%; in [15], 72.5%; in experiment [16], 70.1%; in experiment [17] it was 15.2%; in experiment [18] it was 55.5%. Besides, in experiment [19], the growth was 92.9%.
In the case of `COc1cc2c(c(OC)c1OC)-c1cc(I)c(O)cc1[C@@H](NC(C)=O)CC2`, the growth in experiment [1] is 53.4%; in experiment [2], 60.2%; in experiment [3] it was 38.6%; in experiment [4], 25.3%; in experiment [5], 66.9%; in experiment [6], 27.9%. Further, the growth in experiment [7] is 30.7%; in experiment [8] it was 49.2%; in experiment [9], 30%; in experiment [10], 33.7%; in [11], 33.2%; in experiment [12] it was 12.9%. The growth is 12.6% in experiment [13]; 49.2% in [14]; 37.3% in [15]; -3.77% (active) in experiment [16]; 17.5% in [17]; 76.4% in [18]. Further, the growth in experiment [19] was 25.4%.
Turning to `c1ccc(-c2nnc(-c3c[nH]c4ncccc34)s2)cc1`, the growth was 103% in experiment [1]; 37.2% in [2]; 86.6% in experiment [3]; 51.6% in experiment [4]; 124% in experiment [5]; 69.4% in [6]. Further, the growth was 53.3% in [7]; 67.3% in [8]; 101% in experiment [9]; 83.4% in experiment [10]; 83.6% in experiment [11]; 91.9% in [12]. Also, the growth in [13] is 98.9%; in experiment [14], 125%; in [15], 89.4%; in experiment [16] it was 54.6%; in experiment [17], 88.5%; in experiment [18], 97.1%. The growth in experiment [19] was 95.7%.
Regarding `CC1=CC[C@@H]2C(C)(C)C(=O)CC[C@@]2(C)[C@@H]1COc1ccc2ccc(=O)oc2c1`, the growth in experiment [1] was 77%; in experiment [2], 71.4%; in experiment [3] it was 76.1%; in [4], 39%; in experiment [5], 82%; in [6], 74.2%. The growth in experiment [7] was 47.3%; in experiment [8] it was 75.3%; in [9], 61.9%; in experiment [10] it was 39.1%; in experiment [11], 77.9%; in experiment [12] it was 45.9%. The growth in [13] is 51.1%; in [14] it was 98%; in [15], 23.1%; in experiment [16], 77.9%; in experiment [17] it was 72.5%; in experiment [18], 77.6%. Also, in [19], the growth was 28.4%.
